Measurements published in PubChem BioAssay (NCATS).
Results filed as inconclusive are left out. Calls of active or inactive are those of the source. Calls follow the shape of the dose curve; as a rule, active = well fitted inhibition curve with a large enough effect; inconclusive = small, poorly fitted or top-dose-only effect; inactive = flat fitted curve, though single readings scatter.

Experiments:
Assay in all cases: qHTS profiling for inhibitors of Plasmodium falciparum proliferation (AID 504749); also: nearly all actives have a fitted effect of over 60% in size
Settings in all cases: P. falciparum in erythrocytes, SYBR Green DNA, 72 h; series mostly up to 28.7 µM
CP256 = system: CP256
In short: (§1)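 P. falciparum-infected erythrocytes (0.3% parasitemia, 2.5% hematocrit final) were exposed to compounds for 72 h at 37 C in 5% CO2, then lysed with SYBR Green buffer overnight at room temperature; parasite DNA fluorescence was normalized to artemisinin and DMSO controls.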

CP260 = system: CP260
In short: as §1

CP262 = system: CP262
In short: as §1

CP265 = system: CP265
In short: as §1

CP266 = system: CP266
In short: as §1

CP268 = system: CP268
In short: as §1

CP269 = system: CP269
In short: as §1

CP286 = system: CP286
In short: as §1

CP291 = system: CP291
In short: as §1

CP297 = system: CP297
In short: as §1

CP305 = system: CP305
In short: as §1

CP315 = system: CP315
In short: as §1

CP325 = system: CP325
In short: as §1

CP329 = system: CP329
In short: as §1

CP335 = system: CP335
In short: as §1

DFO2036 = system: DFO2036
In short: as §1

DIV14 = system: DIV14
In short: as §1

DIV17 = system: DIV17
In short: as §1

DIV30 = system: DIV30
In short: as §1

Dd2 = system: Dd2
In short: as §1

ECU = system: ECU
In short: as §1

FAB9 = system: FAB9
In short: as §1

GB4 = system: GB4
In short: as §1

HB3 = system: HB3
In short: as §1

ICS = system: ICS
In short: as §1

JCK = system: JCK
In short: as §1

N140 = system: N140
In short: as §1

P93_24 = system: P93_24
In short: as §1

P94_40 = system: P94_40
In short: as §1

PAD = system: PAD
In short: as §1

PC15 = system: PC15
In short: as §1

PC26 = system: PC26
In short: as §1

PC49 = system: PC49
In short: as §1

SC27B = system: SC27B
In short: as §1

TAB109 = system: TAB109
In short: as §1

TAB113 = system: TAB113
In short: as §1

TAB165 = system: TAB165
In short: as §1

W2 = system: W2
In short: as §1

Measured: Potency

CC(C)(C)NC[C@@H](O)c1ccc(O)c(CO)n1
inactive: CP256 | CP260 | CP262 | CP265 | CP266 | CP268 | CP269 | CP286 | CP291 | CP297 | CP305 | CP315 | CP325 | CP329 | CP335 | DFO2036 | DIV14 | DIV17 | DIV30 | Dd2 | ECU | FAB9 | GB4 | HB3 | ICS | JCK | N140 | P93_24 | P94_40 | PAD | PC15 | PC26 | PC49 | SC27B | TAB109 | TAB113 | TAB165 | W2
